{"source": "the supplement of paper PMC11732987", "about": "“Enantioselective OTUD7B fragment discovery through chemoproteomics screening and high-throughput optimisation” (Communications Chemistry, 2025)", "assay_in_all_cases": "log2 ratio of Biotin-Ahx-Ub-VS probe labelling (fragment/DMSO); higher = less target engagement (more negative = stronger competition), active = hit call of the paper (q ≤ 0.05, log2 ratio ≤ -1)", "details_in_all_cases": "compound concentration: 200 uM; treatment time: 3 h", "key": {"OTUD6B": {"target": "T1, OTUD6B (UniProt Q8N6M0)", "T1 sequence (whole entry)": "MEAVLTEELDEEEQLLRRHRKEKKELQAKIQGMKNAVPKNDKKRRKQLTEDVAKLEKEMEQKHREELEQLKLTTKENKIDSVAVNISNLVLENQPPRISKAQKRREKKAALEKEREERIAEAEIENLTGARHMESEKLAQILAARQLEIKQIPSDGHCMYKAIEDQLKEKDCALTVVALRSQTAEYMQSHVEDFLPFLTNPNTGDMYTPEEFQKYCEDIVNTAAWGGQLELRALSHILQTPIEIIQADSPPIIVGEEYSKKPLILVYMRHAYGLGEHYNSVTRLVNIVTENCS", "in_short": "(§1)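 HEK293T lysate (495 µg per sample, in Tris/CHAPS/IGEPAL buffer with protease inhibitors) was exposed in triplicate for 3 h to fragment at 200 µM or to vehicle, then to Biotin-Ahx-Ub-VS at 0.5 µM final for 1 h. Labelled DUBs were enriched on NeutrAvidin, digested with LysC and trypsin, and analysed by diaPASEF LC-MS/MS. Spectronaut label-free quantities were normalised to the global median, and values are average log2 ratios of fragment over vehicle from an unpaired t-test. Only proteins with ≥2 unique peptides were used.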"}, "OTUD7B": {"target": "T2, OTUD7B (UniProt Q6GQQ9)", "T2 sequence (whole entry)": "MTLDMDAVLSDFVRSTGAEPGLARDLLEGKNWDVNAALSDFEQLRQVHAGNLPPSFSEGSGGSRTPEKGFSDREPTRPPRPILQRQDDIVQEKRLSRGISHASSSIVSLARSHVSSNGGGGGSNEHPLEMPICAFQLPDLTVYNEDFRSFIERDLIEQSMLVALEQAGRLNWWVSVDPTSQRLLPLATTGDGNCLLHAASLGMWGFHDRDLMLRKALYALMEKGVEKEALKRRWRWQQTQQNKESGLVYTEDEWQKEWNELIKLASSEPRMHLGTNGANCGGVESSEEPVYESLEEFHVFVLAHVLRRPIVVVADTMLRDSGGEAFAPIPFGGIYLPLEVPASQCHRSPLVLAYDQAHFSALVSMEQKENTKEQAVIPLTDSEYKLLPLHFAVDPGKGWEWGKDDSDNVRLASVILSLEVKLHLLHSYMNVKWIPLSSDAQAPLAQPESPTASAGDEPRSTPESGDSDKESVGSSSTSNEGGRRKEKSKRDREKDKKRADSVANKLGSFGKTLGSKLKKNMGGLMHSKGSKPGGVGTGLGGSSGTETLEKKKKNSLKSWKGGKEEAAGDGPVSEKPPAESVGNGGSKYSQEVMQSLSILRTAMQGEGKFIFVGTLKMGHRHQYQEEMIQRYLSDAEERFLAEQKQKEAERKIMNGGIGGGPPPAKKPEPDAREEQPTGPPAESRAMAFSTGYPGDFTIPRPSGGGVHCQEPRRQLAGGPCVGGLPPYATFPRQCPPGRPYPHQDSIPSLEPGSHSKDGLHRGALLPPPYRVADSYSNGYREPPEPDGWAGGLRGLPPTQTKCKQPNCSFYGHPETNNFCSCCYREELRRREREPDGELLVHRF", "in_short": "as §1"}, "PRPF8": {"target": "PRPF8 (UniProt Q6P2Q9)", "in_short": "as §1"}, "PSMD7": {"target": "T3, PSMD7 (UniProt P51665)", "T3 sequence (whole entry)": "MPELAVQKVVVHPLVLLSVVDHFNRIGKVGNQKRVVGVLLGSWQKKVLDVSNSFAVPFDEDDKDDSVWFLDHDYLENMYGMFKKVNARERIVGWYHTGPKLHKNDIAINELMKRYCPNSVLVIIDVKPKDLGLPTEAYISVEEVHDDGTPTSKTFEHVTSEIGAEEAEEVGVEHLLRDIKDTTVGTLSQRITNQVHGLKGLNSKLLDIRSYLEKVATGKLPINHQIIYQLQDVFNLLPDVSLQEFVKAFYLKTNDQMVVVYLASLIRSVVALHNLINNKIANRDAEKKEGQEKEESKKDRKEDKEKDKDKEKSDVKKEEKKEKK", "in_short": "as §1"}, "UCHL1": {"target": "UCHL1 (UniProt P09936)", "sequence (P09936 whole entry, looked up)": "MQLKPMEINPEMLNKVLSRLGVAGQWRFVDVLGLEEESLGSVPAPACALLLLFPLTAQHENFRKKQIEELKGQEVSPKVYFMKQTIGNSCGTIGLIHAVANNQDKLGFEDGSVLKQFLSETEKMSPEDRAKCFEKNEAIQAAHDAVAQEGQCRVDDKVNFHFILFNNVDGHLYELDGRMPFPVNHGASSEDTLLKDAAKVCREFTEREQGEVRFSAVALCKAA", "in_short": "as §1"}, "UCHL3": {"target": "T4, UCHL3 (UniProt P15374)", "T4 sequence (whole entry)": "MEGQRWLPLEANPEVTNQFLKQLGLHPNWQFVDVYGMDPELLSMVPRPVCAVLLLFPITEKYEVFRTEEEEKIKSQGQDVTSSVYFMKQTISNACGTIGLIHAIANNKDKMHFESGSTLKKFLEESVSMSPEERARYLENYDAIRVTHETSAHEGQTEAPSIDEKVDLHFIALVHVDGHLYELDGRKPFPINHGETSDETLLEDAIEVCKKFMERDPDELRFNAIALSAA", "in_short": "as §1"}, "UCHL5": {"target": "T5, UCHL5 (UniProt Q9Y5K5)", "T5 sequence (whole entry)": "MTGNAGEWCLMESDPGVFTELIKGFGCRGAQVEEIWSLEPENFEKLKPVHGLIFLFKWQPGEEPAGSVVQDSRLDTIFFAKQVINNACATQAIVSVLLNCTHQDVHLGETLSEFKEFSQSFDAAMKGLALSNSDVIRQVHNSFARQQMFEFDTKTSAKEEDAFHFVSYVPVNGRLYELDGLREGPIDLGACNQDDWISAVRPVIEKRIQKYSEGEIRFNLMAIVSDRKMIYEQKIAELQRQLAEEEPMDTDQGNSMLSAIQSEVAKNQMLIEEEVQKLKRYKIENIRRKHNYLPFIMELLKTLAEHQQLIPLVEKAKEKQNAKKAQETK", "in_short": "as §1"}, "USP10": {"target": "USP10 (UniProt Q14694)", "sequence (Q14694 whole entry)": "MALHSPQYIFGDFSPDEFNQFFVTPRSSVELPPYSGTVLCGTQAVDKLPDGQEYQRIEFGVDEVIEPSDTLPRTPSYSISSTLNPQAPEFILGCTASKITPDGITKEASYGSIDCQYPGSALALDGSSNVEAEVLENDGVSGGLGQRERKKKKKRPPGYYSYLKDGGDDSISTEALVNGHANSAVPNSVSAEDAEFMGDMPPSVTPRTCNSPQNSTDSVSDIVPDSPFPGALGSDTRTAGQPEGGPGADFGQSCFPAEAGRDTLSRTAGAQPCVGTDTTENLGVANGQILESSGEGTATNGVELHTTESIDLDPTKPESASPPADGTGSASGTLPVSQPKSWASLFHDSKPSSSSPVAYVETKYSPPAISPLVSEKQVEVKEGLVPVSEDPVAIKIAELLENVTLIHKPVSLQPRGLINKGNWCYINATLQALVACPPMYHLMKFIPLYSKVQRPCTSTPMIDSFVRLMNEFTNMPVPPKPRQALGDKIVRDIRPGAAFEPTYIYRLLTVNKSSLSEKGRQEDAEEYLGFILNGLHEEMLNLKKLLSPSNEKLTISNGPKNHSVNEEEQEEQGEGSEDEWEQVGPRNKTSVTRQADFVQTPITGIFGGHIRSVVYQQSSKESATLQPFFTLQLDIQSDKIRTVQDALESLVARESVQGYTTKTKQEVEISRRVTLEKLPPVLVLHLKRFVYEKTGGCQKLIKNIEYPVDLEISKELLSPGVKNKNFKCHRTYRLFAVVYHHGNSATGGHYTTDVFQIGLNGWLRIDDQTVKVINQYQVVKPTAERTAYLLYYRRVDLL", "in_short": "as §1"}, "USP15": {"target": "T6, USP15 (UniProt Q9Y4E8)", "T6 sequence (whole entry)": "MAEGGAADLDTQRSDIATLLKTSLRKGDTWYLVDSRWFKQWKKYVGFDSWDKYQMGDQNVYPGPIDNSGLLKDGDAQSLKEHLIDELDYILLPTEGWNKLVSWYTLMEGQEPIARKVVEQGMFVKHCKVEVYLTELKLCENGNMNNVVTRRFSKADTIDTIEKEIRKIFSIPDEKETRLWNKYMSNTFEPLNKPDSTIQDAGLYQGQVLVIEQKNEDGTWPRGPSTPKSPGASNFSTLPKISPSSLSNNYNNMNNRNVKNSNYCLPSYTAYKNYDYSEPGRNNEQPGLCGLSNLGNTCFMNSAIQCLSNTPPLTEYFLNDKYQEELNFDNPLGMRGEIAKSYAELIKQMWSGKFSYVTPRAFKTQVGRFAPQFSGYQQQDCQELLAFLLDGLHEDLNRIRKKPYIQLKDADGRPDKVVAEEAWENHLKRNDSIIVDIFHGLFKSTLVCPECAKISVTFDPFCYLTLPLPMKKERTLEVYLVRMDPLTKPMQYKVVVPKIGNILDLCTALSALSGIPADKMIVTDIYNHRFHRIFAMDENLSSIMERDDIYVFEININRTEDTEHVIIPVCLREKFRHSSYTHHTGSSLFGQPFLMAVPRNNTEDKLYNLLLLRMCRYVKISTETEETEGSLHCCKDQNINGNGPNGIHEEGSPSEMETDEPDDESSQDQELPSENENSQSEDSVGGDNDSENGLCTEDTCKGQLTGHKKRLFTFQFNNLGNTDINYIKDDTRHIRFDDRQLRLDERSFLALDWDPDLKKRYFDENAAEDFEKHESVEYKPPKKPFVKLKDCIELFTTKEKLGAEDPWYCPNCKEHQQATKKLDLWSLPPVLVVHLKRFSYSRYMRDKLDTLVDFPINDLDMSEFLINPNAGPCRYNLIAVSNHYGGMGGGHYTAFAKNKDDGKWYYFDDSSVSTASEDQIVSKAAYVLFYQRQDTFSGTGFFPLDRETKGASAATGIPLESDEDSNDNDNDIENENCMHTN", "in_short": "as §1"}, "USP16": {"target": "USP16 (UniProt Q9Y5T5)", "sequence (Q9Y5T5 whole entry, looked up)": "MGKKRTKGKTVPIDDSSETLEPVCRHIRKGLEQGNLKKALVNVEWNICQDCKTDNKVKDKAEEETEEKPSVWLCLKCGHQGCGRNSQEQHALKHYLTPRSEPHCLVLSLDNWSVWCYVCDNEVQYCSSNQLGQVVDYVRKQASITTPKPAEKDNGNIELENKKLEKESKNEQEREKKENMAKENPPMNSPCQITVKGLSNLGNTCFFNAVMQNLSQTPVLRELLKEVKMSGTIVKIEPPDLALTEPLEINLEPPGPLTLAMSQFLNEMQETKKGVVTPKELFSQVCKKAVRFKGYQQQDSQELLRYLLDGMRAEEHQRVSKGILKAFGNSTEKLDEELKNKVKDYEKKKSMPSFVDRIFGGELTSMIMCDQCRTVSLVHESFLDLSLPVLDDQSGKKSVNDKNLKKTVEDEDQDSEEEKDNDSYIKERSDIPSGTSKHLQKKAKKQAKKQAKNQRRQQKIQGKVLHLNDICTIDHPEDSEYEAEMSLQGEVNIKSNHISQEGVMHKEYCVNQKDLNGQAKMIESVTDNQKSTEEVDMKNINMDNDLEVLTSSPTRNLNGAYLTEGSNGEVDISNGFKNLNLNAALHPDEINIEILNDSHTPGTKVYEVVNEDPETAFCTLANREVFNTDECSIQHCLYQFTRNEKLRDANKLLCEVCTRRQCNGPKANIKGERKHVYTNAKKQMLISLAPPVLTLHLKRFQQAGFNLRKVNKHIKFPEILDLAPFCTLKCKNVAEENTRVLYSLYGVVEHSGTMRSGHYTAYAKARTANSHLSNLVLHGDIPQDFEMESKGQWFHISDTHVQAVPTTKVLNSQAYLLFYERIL", "in_short": "as §1"}}, "note": "Unmarked numbers belong to inactive results.", "data": [{"smiles": "O=C(CCl)N[C@H]1CC[C@@H](CO)CC1", "values": [{"measurement": "log2 ratio of Biotin-Ahx-Ub-VS probe labelling", "setting": "OTUD6B", "value": -0.662}, {"measurement": "log2 ratio of Biotin-Ahx-Ub-VS probe labelling", "setting": "OTUD7B", "value": "-1.44 (active)"}, {"measurement": "log2 ratio of Biotin-Ahx-Ub-VS probe labelling", "setting": "PRPF8", "value": -0.24}, {"measurement": "log2 ratio of Biotin-Ahx-Ub-VS probe labelling", "setting": "PSMD7", "value": -0.201}, {"measurement": "log2 ratio of Biotin-Ahx-Ub-VS probe labelling", "setting": "UCHL1", "value": "-2.47 (active)"}, {"measurement": "log2 ratio of Biotin-Ahx-Ub-VS probe labelling", "setting": "UCHL3", "value": -0.884}, {"measurement": "log2 ratio of Biotin-Ahx-Ub-VS probe labelling", "setting": "UCHL5", "value": -0.9}, {"measurement": "log2 ratio of Biotin-Ahx-Ub-VS probe labelling", "setting": "USP10", "value": -0.226}, {"measurement": "log2 ratio of Biotin-Ahx-Ub-VS probe labelling", "setting": "USP15", "value": -0.938}, {"measurement": "log2 ratio of Biotin-Ahx-Ub-VS probe labelling", "setting": "USP16", "value": -0.292}]}]}
